Unmarked numbers belong to inactive results. The source made the active and inactive calls. Calls come from the whole dose curve; as a rule, active = well fitted activation curve with a large enough effect in the repeat runs; inconclusive = weak or mixed curves; inactive = flat fitted curve, though single readings scatter.
Target: KiSS-1 receptor (Homo sapiens) (UniProt Q969F8)
Experiment: Human kisspeptin (KISS1R) small molecule agonists, calcium flux assay in KISS1R-HEK293 cells (AID 1920064)
Conditions: KISS1R-HEK293, calcium flux fluorescence, agonist; series mostly up to 76.8 µM; activation: at the top concentration
Description: National Center for Advancing Translational Sciences [NCATS]
Division of Preclinical Innovation [DPI]
U.S. Environmental Protection Agency [EPA]
National Institutes of Environmental Health Sciences [NIEHS]
National Toxicology Program [NTP]
U.S. Food and Drug Administration [FDA]
Kisspeptin and its receptor KISS1R play key roles in mammalian reproduction due to their involvement in the onset of puberty and control of the hypothalamic-pituitary-gonadal axis such as regulates GnRH release from the hypothalamus. The kisspeptin/KISS1R system also plays a direct role in peripheral organs (including the ovary, testis, uterus, and placenta) and is implicated in reproductive diseases such as miscarriage and polycystic ovary syndrome (PCOS). Abnormal KISS1R activity is associated with abnormal puberty, infertility, endometriosis, and hormone-dependent tumors. The KISS1 receptor (KISS1R, also called GPR54), a G-protein-coupled receptor (GPCR), acts (through phospholipase C) to increase intracellular inositol trisphosphate and then release intracellular calcium stores. Cell-based KISS1R-HEK293 assay is using HEK293 cells that have been genetically engineered to express the human KISS1R, which activity can be measured by calcium signaling. A compound/drug can activate (agonist) KISS1R that can be monitored by levels of intracellular calcium.
KISS1R-HEK293 cells developed by Codex Corp contain human KISS1R gene, which was stably integrated into HEK 293 cells. The compound activation can be detected by fluorescence intensity via calcium flux assay. This cell line has been used to screen the Tox21 10K compound library to identify agonists of KISS1R.
KISS1R-Hek293 cells were dispensed at 1500 cells/4uL/well in 1536-well black wall/clear bottom plates using a multidrop dispenser. After the assay plates were incubated at a 37 C/5% CO2 incubator for 18 hours, 4 microL of Calcium Dye Solution was added to each well. The plates were incubated at 37 C for 1 hour. And then 23 nL of compounds dissolved in DMSO, positive controls, or DMSO only was transferred to the assay plate by a pin tool station. The fluorescence intensity in the plates was measured using FDSS 7000EX kinetic plate reader with a filter set of Ex/Em=480/540 for 3 min at 1 sec intervals. Each test compound was measured at 15 concentrations and in triplicates.
% is set by controls: 0 for no effect and ±100 for the full control effect.

Sequence of KiSS-1 receptor (Homo sapiens) (Q969F8 whole entry, looked up): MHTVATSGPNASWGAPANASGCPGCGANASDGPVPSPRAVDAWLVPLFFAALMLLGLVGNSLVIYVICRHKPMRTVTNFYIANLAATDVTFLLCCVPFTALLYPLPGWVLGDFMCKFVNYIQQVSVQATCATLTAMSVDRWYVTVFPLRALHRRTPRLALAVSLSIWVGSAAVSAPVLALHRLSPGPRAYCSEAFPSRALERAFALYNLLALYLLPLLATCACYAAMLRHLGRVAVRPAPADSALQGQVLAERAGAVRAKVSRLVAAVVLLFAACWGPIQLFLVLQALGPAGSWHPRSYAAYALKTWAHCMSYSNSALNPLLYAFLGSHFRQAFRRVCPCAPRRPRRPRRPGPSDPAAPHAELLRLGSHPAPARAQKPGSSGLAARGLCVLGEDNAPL

Row | Structure (SMILES) | activation | Potency
1 | CC(=O)c1cccc([N+](=O)[O-])c1 | -4.49% | –
2 | C[n+]1ccn(CCO)c1 | – | inactive
3 | Nc1ccc(Oc2ccc(Cl)cc2)cc1 | 0.391% | –
4 | CCCCNc1ccccc1 | -1.38% | –
5 | Nc1ccccc1S(=O)(=O)O | -0.264% | –
6 | Cc1ccccc1OCC(O)CO (stereo not given) | 0.0486% [at 35.3 µM] | –
7 | C[Si](C)(C)O[Si](C)(C)O[Si](C)(C)C | -0.0458% | –
8 | c1ccc2cnccc2c1 | 3.84% | –
9 | CC(=O)C(C)O (stereo not given) | 1.74% | –
10 | OCC#CCO | – | inactive
11 | Nc1cc(=O)[nH]c(N)n1 | 0.805% [at 35.3 µM] | –
12 | CCCN1CCCC[C@H]1C(=O)Nc1c(C)cccc1C | -0.579% [at 35.3 µM] | –
13 | CCCCOC(=O)CCS | 5.27% | –
14 | CC(=O)O[C@H](CC(=O)[O-])C[N+](C)(C)C | -0.745% | –
15 | CC(C)S | -5.74% | –
16 | C=CC(=O)NCOCC(C)C | -3.48% | –
17 | CNC(=O)NC | -1.49% | –
18 | Cc1cccc(N(C)C)c1 | 0.987% | –
19 | CCCCOCCOCCOCCCC | -1.21% | –
20 | CCC(=O)OC | 1.12% | –

Row | Structure (SMILES) | activation | Potency
21 | Cc1cccc(N(C)C(=S)Oc2ccc3ccccc3c2)c1 | – | inactive
22 | CC(=O)CC(=O)Nc1ccccc1 | – | inactive
23 | COC(OC)OC | -1.36% | –
24 | CCCCCCCCCCCCCC | -1.36% | –
25 | Cc1ccc(C(C)(C)C)cc1 | – | inactive
26 | O=C(O)CN(CCN(CC(=O)O)CC(=O)O)CCN(CC(=O)O)CC(=O)O | -1.13% [at 15.8 µM] | –
27 | OC1CCCCCCCCCCC1 | – | inactive
28 | CC(C)(C)OC(=O)c1cccc(N)c1 | 9.24% | –
29 | Cc1ccc2ccccc2c1[N+](=O)[O-] | 5.74% | –
30 | O=[N+]([O-])c1ccc(/C=C/c2ccc([N+](=O)[O-])cc2S(=O)(=O)O)c(S(=O)(=O)O)c1 | – | inactive
31 | CCC(C)c1ccccc1O (stereo not given) | – | inactive
32 | O=C(O)[C@H](O)[C@@H](O)[C@H](O[C@@H]1O[C@H](CO)[C@H](O)[C@H](O)[C@H]1O)[C@H](O)CO | 1.97% [at 35.3 µM] | –
33 | COc1ccc(C#N)cc1 | -5.33% | –
34 | CC(C)CC=O | 1% | –
35 | CCCCCCCCc1ccc(Nc2ccc(CCCCCCCC)cc2)cc1 | 0.794% [at 35.3 µM] | –
36 | CCCCCCCC(=O)OCCCCCC | -1.67% | –
37 | O=C(O)c1cc(C(=O)O)cc([N+](=O)[O-])c1 | -1.61% | –
38 | Cc1ccccc1C | 0.526% | –
39 | CC(=O)c1ccccc1O | -2.84% | –
40 | CC/C=C\CCO | 0.924% | –
